GPR151 ag: activators of human GPR151, primary screen, cell-based, PathHunter beta-arrestin, luminescence. PathHunter beta-arrestin GPR151 cells. activation, % at 11.2 µM. 650,000 compounds, 1% hits. AID 1508602, 2020; in the data active means activation above about 4.9%
TEAD-YAP block: TEAD-YAP interaction inhibition, primary screen, TEAD-YAP interaction inhibitor project, luminescence, HEK-TIYL cells | TEAD-Gal4/YAP UAS-luciferase luminescence | inhibition, % at 9.12 µM | 640,000 compounds, 1.4% hits | AID 1259422, 2018; in the data active means inhibition above about 32%
MITF primary: MITF inhibitors, primary screen, biochemical, AlphaScreen, human | Microphthalmia-associated transcription factor (Homo sapiens), O75030 | AlphaScreen MITF homodimerization, bead proximity signal | inhibition, % at 2.6 µM | 650,000 compounds, 0.91% hits | AID 1259374, 2018; in the data active means inhibition above about 50%
FBW7 activator: FBW7 E3 ligase activators, primary screen, biochemical, AlphaScreen, human | F-box/WD repeat-containing protein 7 (Homo sapiens), Q969H0 | AlphaScreen FBW7–phospho-cyclin E peptide binding, activator screen | normalized activity (activation), % at 26.1 µM | 650,000 compounds, 0.13% hits | AID 1259310, 2017; in the data active means normalized activity above about 1.9%;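 further: purified mutant Fbw7 with reduced substrate affinity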
Target sequence (Q969H0 whole entry, looked up): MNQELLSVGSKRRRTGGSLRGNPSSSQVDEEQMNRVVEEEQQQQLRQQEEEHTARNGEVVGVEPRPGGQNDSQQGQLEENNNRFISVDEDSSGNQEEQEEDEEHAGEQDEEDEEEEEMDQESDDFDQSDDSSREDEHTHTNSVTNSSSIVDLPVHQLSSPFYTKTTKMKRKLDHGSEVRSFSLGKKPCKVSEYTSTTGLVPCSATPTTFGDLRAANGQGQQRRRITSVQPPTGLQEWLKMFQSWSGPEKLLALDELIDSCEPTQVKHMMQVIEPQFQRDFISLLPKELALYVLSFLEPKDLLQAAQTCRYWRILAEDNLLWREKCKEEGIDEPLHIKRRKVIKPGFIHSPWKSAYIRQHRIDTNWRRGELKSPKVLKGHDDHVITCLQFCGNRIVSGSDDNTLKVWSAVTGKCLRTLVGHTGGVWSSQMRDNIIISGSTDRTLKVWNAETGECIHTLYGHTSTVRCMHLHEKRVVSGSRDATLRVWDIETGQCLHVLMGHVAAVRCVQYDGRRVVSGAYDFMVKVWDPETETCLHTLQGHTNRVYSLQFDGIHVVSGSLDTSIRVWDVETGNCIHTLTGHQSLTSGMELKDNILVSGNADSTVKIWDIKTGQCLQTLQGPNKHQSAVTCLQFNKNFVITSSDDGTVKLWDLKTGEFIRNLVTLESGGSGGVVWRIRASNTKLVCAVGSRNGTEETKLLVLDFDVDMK
A number is an active result; – = inactive. Only some compounds are listed: those with a hit (about 3.5% of all), similar ones and a draw of the others.

SMILES	GPR151 ag	TEAD-YAP block	MITF primary	FBW7 activator
CC(=O)Nc1ccc(S(=O)(=O)Nc2c(C)nn(C)c2C)cc1	–	–	–	–
CN(C)C(=O)CSc1nnc(-c2ccco2)n1C	–	–	–	2.1
Oc1c(C(c2ccccn2)N2CCCC2)ccc2cccnc12 (configuration not stated)	–	67	107	–
CCOC(=O)c1ccc(Nc2cc(OC)c([N+](=O)[O-])nc2[N+](=O)[O-])cc1	–	67	–	–
Cc1c([N+](=O)[O-])cc(S(=O)(=O)NCc2ccccc2)cc1[N+](=O)[O-]	–	–	–	–
CC1=NN(c2cccc(F)c2)C(=O)/C1=C/c1ccc(Cl)cc1Cl	–	–	–	–
COc1cccc(/C=N/NC(=O)c2nnn(-c3nonc3N)c2-c2ccccc2)c1O	–	–	–	–
CN(C)C(CNc1nccnc1-c1ccncc1)c1cccnc1 (configuration not stated)	–	–	–	–
Cc1nc2cc(-c3nc4ccccc4s3)ccc2n1-c1ccccc1	–	59	–	–
COc1ccc(N(CC(=O)NC2CCCC2)S(C)(=O)=O)c(OC)c1	–	–	–	–
COC(=O)Cc1nc(NCc2ccccc2)c2c(C)c(C)sc2n1	–	67	–	–
Cc1nc2ccc([N+](=O)[O-])cc2c(-c2ccccc2)c1C(N)=O	–	–	–	–
NS(=O)(=O)c1cc2c3c(cccc3c1)C(=O)NC2=O	–	–	–	–
Cn1cc(-c2ccc3cnc(Nc4ccc(C(=O)N5CCOCC5)cc4)nc3c2)cn1	–	71	–	–
O=C(Cn1ncn2nc(-c3cccs3)cc2c1=O)NC1CCCc2ccccc21 (configuration not stated)	–	–	–	–
COc1ccc(-c2nc(N)c3cc(OC)c(OC)cc3n2)cc1	–	–	–	–
CCN(CC)c1nc(NCc2cccc(C(F)(F)F)c2)nc(N2CCCC2CO)n1 (configuration not stated)	–	–	–	–
COc1ccccc1/C=C/CN1CCNC(=O)C1CC(=O)N(C)Cc1ccc2nonc2c1 (configuration not stated)	–	–	–	–
Cn1c(SCC(N)=O)nnc1-c1cnccn1	–	–	–	–
O=C(NC1C2CC3CC(C2)CC1C3)c1ccc(Cl)c([N+](=O)[O-])c1 (configuration not stated)	–	–	–	–
Cc1ccccc1C(=O)/C=c1\[nH]c(=O)/c(=C\c2cccc(O)c2)s1	–	56.9	–	–
COc1ccc(Cc2noc(-c3ccc([N+](=O)[O-])o3)n2)cc1OC	–	66.7	–	–
C=CCn1c(SCC(=O)N2CCOCC2)nnc1-c1ccccc1O	–	–	–	–
Cc1nc(C)c(-c2ccc(SCC(=O)Nc3ccc([N+](=O)[O-])cc3)nn2)s1	–	47.4	–	–
S=c1[nH]nc(-c2cccs2)n1C1CC1	–	–	–	–
SMILES	GPR151 ag	TEAD-YAP block	MITF primary	FBW7 activator
O=C(Nc1ccc2c(c1)OCCO2)c1ccc2ccccc2c1	–	87	–	–
N#Cc1ccc(-c2ccc(OC3CCNCC3)cc2)cc1	–	–	–	–
CC1CN(C(=O)COC(=O)c2ccc([N+](=O)[O-])o2)CC(C)O1 (configuration not stated)	–	–	–	–
O=C(Nc1ccc(F)cc1)c1ccc(F)c([N+](=O)[O-])c1	–	59	–	–
CC(C)c1ccccc1NC(=O)CN1C(=O)CCC1=O	–	–	–	–
Cc1ccccc1COc1cccc2ccc(N3CCN(C(=O)c4ccco4)CC3)nc12	–	–	–	–
COCCNC1CCN(c2ccc(NC(=O)c3ccc(C)cc3C)cc2)CC1	–	–	–	–
O=c1c(-c2ccc3c(c2)OCCCO3)coc2cc(O)cc(O)c12	–	66	–	–
CC1CCCN(c2csc3ccccc3c2=O)C1 (configuration not stated)	–	–	–	1.9
Cc1sc2ncnc(Sc3nnc(N)s3)c2c1C	–	37	–	–
O=C(CCC(=O)NC1CCCCC1)N/N=C/c1ccc(OCc2ccccc2)cc1	–	–	–	–
CCc1c(C(=O)N/N=C/c2ccc(O)cc2O)nnn1-c1nonc1N	–	76	–	–
CCN(CC)CCN(C)Cc1ccccc1Cl	–	–	–	–
CCOC(=O)C(C)Sc1nnc(CNC(=O)c2ccc(OC)cc2)n1-c1cccc(F)c1 (configuration not stated)	–	–	–	–
Cc1ccc(CNc2c(-c3ccc(C)cc3)c(=O)c2=O)cc1	–	–	–	–
CNc1nc(-c2ccc3c(c2)CCN3C(=O)C2CC2)cs1	–	63	–	–
COCCCNC(=O)/C(C#N)=C/c1cn(Cc2ccc(F)cc2)c2ccccc12	–	44	–	–
O=C1CCCN1CCCNc1nc(Nc2ccncn2)nc2c1ncn2-c1ccccc1	–	38	–	–
Cc1nn2c(N)c(-c3ccccc3)cnc2c1-c1ccc(Cl)cc1	–	33	–	–
NC(=S)N/N=C/c1cccc(/C=N/NC(N)=S)c1	–	–	–	–
O=C(Cc1csc(N2CCOCC2)n1)N/N=C/c1ccc(O)c(O)c1O	–	–	66	–
Cc1ccc(C(=O)Nc2cc3ccccc3oc2=O)cc1	–	86	–	–
N#Cc1cc2cc3c(cc2nc1NCCNC(=O)C12CC4CC(CC(C4)C1)C2)OCO3	–	–	–	–
CCOC(=O)CSc1nnc(CNC(=O)c2ccc(OC)cc2)n1CC	–	–	–	–
Cc1ccc(C(=O)Nc2ccccn2)cc1C	–	44	–	–
SMILES	GPR151 ag	TEAD-YAP block	MITF primary	FBW7 activator
CCOc1ccccc1C(=O)Nc1nnc(CCc2ccccc2)s1	–	34.3	–	–
N#Cc1ccc(OCC(=O)N2C(=O)c3ccccc3S2(=O)=O)cc1	–	–	–	–
Cc1nc(C)n(-c2ccc(Nc3nccc(-c4ccccc4-c4ccccc4)n3)cc2)n1	–	–	–	–
Cc1ncc(-c2ccncc2)c(C2CCCN(CC(=O)N3CCc4ccccc43)C2)n1 (configuration not stated)	–	–	–	–
COc1cc(Cl)c(C)cc1NC(=O)COC(=O)c1cc(O)[nH]c(=O)c1	–	–	63	–
COc1ccc(/C=c2/sc3nc4ccccc4n3c2=O)c(OC)c1	–	–	–	–
c1cc(CCNc2nccn3c(-c4ccsc4)cnc23)ccn1	–	39	–	–
CN1CCN(c2ccccc2NC(=O)c2ccc([N+](=O)[O-])cc2Cl)CC1	–	–	–	–
O=C(NCCOc1cccc2ccccc12)c1ccc(CSC2CCCCC2)cc1	–	–	–	–
CC(C)n1cnc2c(NCc3nc4ccccc4[nH]3)nc(N3CCN(Cc4ccc5c(c4)OCO5)CC3)nc21	–	68	–	–
CC(C)(C)c1csc(NC(=O)c2cccc(F)c2)n1	–	–	–	–
O=C(Nc1cccc(-c2nc3ncccc3o2)c1)c1cc([N+](=O)[O-])ccc1Cl	–	–	–	–
CCOc1cc(/C=C2\C(=O)N(c3cccc(C(=O)O)c3)N=C2C)cc(Cl)c1OC	–	–	61	–
CC(=O)N1CCN(Cc2ccc3c(c2)CN(Cc2ccc4c(c2)CCO4)CCO3)CC1	–	–	–	–

Source: PubChem
